Reference: PubChem BioAssay AID1159580 (chemical genetic matrix, 2015)
Hit rate of the full screen: of about 5,500 compounds, about 2,000 (36%) were called active. Roughly 18% stayed inconclusive and do not appear here. No stated cut-off is given here; in the data, active means normalized growth mostly below about 0.91 (no sharp cut-off); inconclusive means no clear call, values can overlap the other calls; inactive means mostly above about 0.92. Some of the results follow.

Experiment: chemical genetic growth profiling, strain panel (AID 1159580);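 further: tested at 20 µM; growth read once vehicle control cultures reached saturation at 30 °C; 1 = growth at the plate median or of vehicle wells; lower values mean less growth of the strain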
Details: growth OD

Measured: normalized growth

CC(=O)O[C@H]1CC[C@]2(C)C3CC(=O)[C@]4(C)C(C(C)=O)=CCC4C3CC[C@H]2C1 (stereo partly drawn)
active: S. cerevisiae deletion strains, locus YKR001C, strain vps1, hits give low values 0.897 | S. cerevisiae deletion strains, locus YLR418C, strain cdc73, hits give low values 0.839 | S. cerevisiae deletion strains, locus YNL071W, strain lat1, hits give low values 0.91
inactive: S. cerevisiae deletion strains, locus YJL187C, strain SWE1 (second series), hits give low values 1.01 | S. cerevisiae deletion strains, locus YJR043C, strain POL32, hits give low values 1.01 | S. cerevisiae deletion strains, locus YKL009W, strain mrt4, hits give low values 0.965 | S. cerevisiae deletion strains, locus YKL068W, hits give low values 0.988 | S. cerevisiae deletion strains, locus YKL085W, strain MDH1 (second series), hits give low values 0.992 | S. cerevisiae deletion strains, locus YKL085W, strain MDH1, hits give low values 0.992 | S. cerevisiae deletion strains, locus YKL160W, strain elf1, hits give low values 0.996 | S. cerevisiae deletion strains, locus YKR026C, strain gcn3, hits give low values 0.972 | S. cerevisiae deletion strains, locus YKR091W, strain srl3, hits give low values 0.993 | S. cerevisiae deletion strains, locus YLL001W, strain dnm1, hits give low values 0.986 | S. cerevisiae deletion strains, locus YLL026W, hits give low values 0.994 | S. cerevisiae deletion strains, locus YLL041C, strain sdh2, hits give low values 0.991 | S. cerevisiae deletion strains, locus YLR027C, strain aat2, hits give low values 0.993 | S. cerevisiae deletion strains, locus YLR039C, strain RIC1, hits give low values 1 | S. cerevisiae deletion strains, locus YLR058C, strain SHM2, hits give low values 1.02 | S. cerevisiae deletion strains, locus YLR102C, strain apc9, hits give low values 1 | S. cerevisiae deletion strains, locus YLR221C, strain rsa3, hits give low values 0.978 | S. cerevisiae deletion strains, locus YLR258W, strain gsy2, hits give low values 1 | S. cerevisiae deletion strains, locus YLR262C, strain YPT6 (second series), hits give low values 0.961 | S. cerevisiae deletion strains, locus YLR262C, strain YPT6, hits give low values 0.944 | S. cerevisiae deletion strains, locus YLR268W, strain sec22, hits give low values 0.965 | S. cerevisiae deletion strains, locus YLR320W, strain mms22, hits give low values 0.922 | S. cerevisiae deletion strains, locus YLR330W, strain CHS5, hits give low values 0.969 | S. cerevisiae deletion strains, locus YLR342W, strain FKS1 (second series), hits give low values 0.947 | S. cerevisiae deletion strains, locus YLR342W, strain FKS1, hits give low values 0.976 | S. cerevisiae deletion strains, locus YLR357W, strain rsc2, hits give low values 1.01 | S. cerevisiae deletion strains, locus YLR370C, strain arc18, hits give low values 1.01 | S. cerevisiae deletion strains, locus YLR371W, strain rom2, hits give low values 1.02 | S. cerevisiae deletion strains, locus YLR384C, strain iki3, hits give low values 0.984 | S. cerevisiae deletion strains, locus YML016C, strain PPZ1, hits give low values 1 | S. cerevisiae deletion strains, locus YML032C, strain rad52, hits give low values 1 | S. cerevisiae deletion strains, locus YML120C, strain ndi1, hits give low values 1 | S. cerevisiae deletion strains, locus YML124C, strain tub3, hits give low values 1 | S. cerevisiae deletion strains, locus YMR058W, strain fet3, hits give low values 0.986 | S. cerevisiae deletion strains, locus YMR078C, strain ctf18, hits give low values 0.999 | S. cerevisiae deletion strains, locus YMR125W, strain sto1, hits give low values 1.01 | S. cerevisiae deletion strains, locus YMR129W, hits give low values 0.991 | S. cerevisiae deletion strains, locus YMR205C, strain PFK2, hits give low values 0.95 | S. cerevisiae deletion strains, locus YMR223W, strain ubp8, hits give low values 0.993 | S. cerevisiae deletion strains, locus YMR231W, strain pep5, hits give low values 1.01 | S. cerevisiae deletion strains, locus YMR307W, strain GAS1, hits give low values 0.97 | S. cerevisiae deletion strains, locus YNL067W, strain RPL9B, hits give low values 1.02 | S. cerevisiae deletion strains, locus YNL209W, strain ssb2, hits give low values 1.01 | S. cerevisiae deletion strains, locus YNL233W, strain BNI4, hits give low values 0.988 | S. cerevisiae deletion strains, locus YNL248C, strain rpa49, hits give low values 0.984 | S. cerevisiae deletion strains, locus YNL250W, strain rad50, hits give low values 1.01 | S. cerevisiae deletion strains, locus YNL271C, strain bni1, hits give low values 1.01 | S. cerevisiae deletion strains, locus YNL298W, strain CLA4, hits give low values 1 | S. cerevisiae deletion strains, locus YNL307C, strain MCK1, hits give low values 0.934 | S. cerevisiae deletion strains, locus YNL322C, strain KRE1 (second series), hits give low values 0.975 | S. cerevisiae deletion strains, locus YNR049C, strain mso1, hits give low values 0.99 | S. cerevisiae deletion strains, locus YNR052C, strain pop2, hits give low values 1.03 | S. cerevisiae deletion strains, locus YOL006C, strain TOP1, hits give low values 0.907 | S. cerevisiae deletion strains, locus YOL012C, strain htz1 1.19 | S. cerevisiae deletion strains, locus YOL147C, strain pex11, hits give low values 1 | S. cerevisiae deletion strains, locus YOR001W, strain rrp6, hits give low values 0.995 | S. cerevisiae deletion strains, locus YOR061W, strain CKA2, hits give low values 1 | S. cerevisiae deletion strains, locus YOR069W, strain VPS5, hits give low values 0.997 | S. cerevisiae deletion strains, locus YOR070C, strain gyp1, hits give low values 1.01 | S. cerevisiae deletion strains, locus YOR080W, strain dia2, hits give low values 1.01 | S. cerevisiae deletion strains, locus YOR083W, strain WHI5, hits give low values 1 | S. cerevisiae deletion strains, locus YOR106W, strain vam3, hits give low values 1.01 | S. cerevisiae deletion strains, locus YOR136W, strain idh2, hits give low values 0.984 | S. cerevisiae deletion strains, locus YOR144C, strain elg1, hits give low values 1 | S. cerevisiae deletion strains, locus YOR184W, strain ser1, hits give low values 0.893 | S. cerevisiae deletion strains, locus YOR265W, strain rbl2, hits give low values 1 | S. cerevisiae deletion strains, locus YOR270C, strain vph1, hits give low values 0.843 | S. cerevisiae deletion strains, locus YOR290C, strain snf2, hits give low values 0.996 | S. cerevisiae deletion strains, locus YOR316C, strain cot1, hits give low values 0.996 | S. cerevisiae deletion strains, locus YPL051W, strain arl3, hits give low values 0.998 | S. cerevisiae deletion strains, locus YPL078C, strain atp4, hits give low values 0.991 | S. cerevisiae deletion strains, locus YPL106C, strain sse1, hits give low values 0.976 | S. cerevisiae deletion strains, locus YPL240C, strain hsp82, hits give low values 0.995 | S. cerevisiae deletion strains, locus YPL241C, strain CIN2, hits give low values 0.988 | S. cerevisiae deletion strains, locus YPR119W, strain clb2, hits give low values 1 | S. cerevisiae deletion strains, locus YPR141C, strain kar3, hits give low values 1 | S. cerevisiae deletion strains, locus YPR163C, strain tif3, hits give low values 0.983 | S. cerevisiae deletion strains, locus YPR167C, strain met16, hits give low values 0.994 | S. cerevisiae deletion strains, strain wtn01, hits give low values 0.973 | S. cerevisiae strains, strain wild type, hits give low values 0.996
